# Compound activity (PubChem)
# L3MBTL1 inh-1 = L3MBTL1 (human) inhibition | Potency, µM (top dose mostly 57.1 µM), for the others: top-dose activity, negative = inhibition, actives largely listed as inhibitors | AlphaScreen L3MBTL1–H3K9me1 peptide binding | AID 485360 | 230,000 compounds, 0.66% hits | Q9Y468; further: on the % scale 0 is the no-effect control and ±100 the full control effect; nearly all actives have a fitted effect of over 60% in size
#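 L3MBTL1 (50 nM) pre-complexed 30 min with biotinylated H3(1-15)K9me1 peptide (75 nM), then compounds added for 30 min at room temperature; AlphaScreen streptavidin donor/nickel chelate acceptor beads (10 ug/mL final) read after 30 min dark incubation.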
# BAZ2B block = BAZ2B (human) inhibition; Q9UIF8; AlphaScreen BAZ2B-H3K14Ac peptide displacement; Potency, µM (doses to about 114 µM), for the others: at the top dose activity change, negative = inhibition, usual class: inhibitors; 360,000 compounds, 4.4% hits; AID 504333; further: on the % scale 0 is the no-effect control and ±100 the full control effect; nearly all actives have a fitted effect of over 60% in size
#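 AlphaScreen displacement: compounds (up to 110uM) incubated 30 min at room temperature with a preformed 50 nM BAZ2B/50 nM biotinylated H3K14Ac peptide complex in PBS pH 7.4 with Tween-20. Donor and acceptor beads at 10 ug/mL final added, 20 min light-protected before reading.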
# HP1b chromo inh = inhibitors of HP1-beta chromodomain binding to methylated histone tails. AlphaScreen HP1-beta / biotin-H3K9me3 peptide binding. Potency, µM (doses to about 114 µM), for the others: top-dose activity change, negative = inhibition, hits mostly inhibitors. 390,000 compounds, 0.56% hits. P83916; further: nearly all actives have a fitted effect of over 70% in size
#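 HP1-beta protein (50 nM final) preincubated 30 min at room temperature with biotinylated H3(1-18)K9me3 peptide (50 nM) in PBS pH 7.4, 0.01% Tween-20, then compound added for 30 min. AlphaScreen streptavidin donor/nickel chelate acceptor beads (10 ug/mL final), 30 min dark, luminescence read.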
# JMJD2A Tudor inh = blocks the human JMJD2A Tudor domain | 390,000 compounds, 4.4% hits | AID 504339 | AlphaScreen JMJD2A-Tudor / H3K4me3 peptide binding | O75164 | Potency, µM (titrated, usually from 114 µM), for inactives: at the highest dose activity change, negative = inhibition, hits mostly inhibitors; further: on the % scale 0 is the no-effect control and ±100 the full control effect; nearly all actives have a fitted effect of over 50% in size
# Target sequence (O75164 whole entry, looked up, the tested form may be a part): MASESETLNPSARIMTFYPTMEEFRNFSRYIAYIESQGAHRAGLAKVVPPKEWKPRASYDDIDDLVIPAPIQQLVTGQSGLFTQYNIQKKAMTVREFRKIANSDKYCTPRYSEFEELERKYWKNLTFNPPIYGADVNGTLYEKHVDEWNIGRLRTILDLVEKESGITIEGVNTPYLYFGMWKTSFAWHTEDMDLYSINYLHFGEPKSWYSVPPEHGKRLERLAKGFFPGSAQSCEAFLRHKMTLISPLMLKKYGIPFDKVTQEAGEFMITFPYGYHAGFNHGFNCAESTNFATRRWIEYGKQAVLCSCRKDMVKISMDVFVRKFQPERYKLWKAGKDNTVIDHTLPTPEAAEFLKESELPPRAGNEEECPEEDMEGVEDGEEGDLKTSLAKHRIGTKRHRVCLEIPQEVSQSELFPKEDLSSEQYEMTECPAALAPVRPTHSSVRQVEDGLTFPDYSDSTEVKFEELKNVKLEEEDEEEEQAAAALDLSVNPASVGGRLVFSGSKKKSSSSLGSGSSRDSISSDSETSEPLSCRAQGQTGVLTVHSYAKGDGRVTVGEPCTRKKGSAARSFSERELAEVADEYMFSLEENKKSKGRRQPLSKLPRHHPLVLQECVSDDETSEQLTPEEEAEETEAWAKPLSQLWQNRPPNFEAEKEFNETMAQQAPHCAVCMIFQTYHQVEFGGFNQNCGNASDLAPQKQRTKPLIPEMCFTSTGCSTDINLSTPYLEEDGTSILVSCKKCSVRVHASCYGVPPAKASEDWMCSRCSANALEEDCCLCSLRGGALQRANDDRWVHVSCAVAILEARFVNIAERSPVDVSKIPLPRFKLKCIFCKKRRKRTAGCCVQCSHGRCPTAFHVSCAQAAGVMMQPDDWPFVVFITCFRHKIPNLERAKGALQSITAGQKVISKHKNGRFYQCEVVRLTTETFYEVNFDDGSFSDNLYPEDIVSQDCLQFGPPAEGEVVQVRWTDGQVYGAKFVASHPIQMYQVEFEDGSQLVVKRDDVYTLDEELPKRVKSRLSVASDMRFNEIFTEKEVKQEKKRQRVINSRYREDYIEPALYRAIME
# G9a block = blocks human histone lysine methyltransferase G9a | G9a H3K9 monomethylation, AlphaScreen, 2 h | AID 504332 | 350,000 compounds, 8.8% hits | Potency, µM (doses to about 102 µM), for inactives: at the highest dose activity, negative = inhibition, usual class: inhibitors; further: on the % scale 0 is the no-effect control and ±100 the full control effect; nearly all actives have a fitted effect of over 75% in size
#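 AlphaScreen read-out: biotin-H3K9 peptide (500 nM) methylation by 20 nM enzyme with 20 uM SAM, 2 h at room temperature after 15 min compound preincubation; anti-monomethyl H3K9 antibody plus donor/acceptor beads, 10 min dark.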
# Sfp inh = Sfp phosphopantetheinyl transferase inhibition; Q9F4F7; Biochemical Sfp PPTase activity, qHTS; Potency, µM, for inactives: largest response in the series, negative = inhibition, actives largely listed as inhibitors; 310,000 compounds, 3.5% hits; AID 1490;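 further: the enzyme is Sfp with the accession as filed and its product quenches rhodamine fluorescence; 0% = enzyme reaction without inhibitor and -100% = no enzyme wells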
#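 Fluorescence-quenching assay: 15 nM Sfp-PPTase preincubated 15 min at room temperature with compound, then 5 uM rhodamine-CoA and 12.5 uM BHQ-2-labelled YbbR peptide added. Fluorescence (ex 525/em 598 nm) read at start and after 30 min; difference gives rate.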
# L3MBTL1 inh-2 = L3MBTL1 binding inhibition validated | shares compounds with L3MBTL1 inh-1 | L3MBTL1 methyl-lysine binding inhibition, biochemical qHTS | Potency, µM, most hits filed as inhibitors | 500 compounds, 91% hits | AID 540279; further: nearly all actives have a fitted effect of over 70% in size
# L3MBTL1 ctr = counter-screen for L3MBTL1 inhibitors: AlphaScreen signal interference; shares compounds with L3MBTL1 inh-1; AlphaScreen counterscreen, signal inhibition; Potency, µM (doses to about 57.1 µM), for inactives: top-dose activity change, negative = inhibition, hits mostly inhibitors; 500 tested, under 10 active; AID 602224; further: 0% is about no effect
# Numbers without * were called inactive; ? = inconclusive; · = no result given; [ ] = dose if it differs, or a comment. Compounds with a hit are over-represented: about 12% of the library has one in this group of screens. The call rests on the fitted dose curve; in most records, active means well fitted curve in the direction sought with a large enough effect; inconclusive means small, poorly fitted or top-dose-only effect, or another doubt; inactive means no such curve, though single readings can be large; an effect the other way counts as inactive or inconclusive. Potency means the concentration at half of the fitted maximal effect.
SMILES,L3MBTL1 inh-1,BAZ2B block,HP1b chromo inh,JMJD2A Tudor inh,G9a block,Sfp inh,L3MBTL1 inh-2,L3MBTL1 ctr
O=C(Nc1ccc(Cl)c(Cl)c1)N1CCC(c2ccccc2)C1 (stereo not drawn),·,-4%,43%,-9%,13%[59 µM],·,·,·
CC(C)CO/N=C1/C[C@@H](O)[C@@H](O)[C@@H]2[C@@H]3C(=O)N(C[C@@H]4CCCO4)C(=O)[C@H]3CC[C@H]12,·,·,·,·,·,0%,·,·
CN(C)Cc1c(O)ccc2c1O/C(=C\C=C\c1ccccc1)C2=O,-8%,-23%,-8%,1%[11.4 µM],?,-16%,·,·
Cc1cc(C(=O)O)ccc1-c1ccc(/C=C2\NC(=O)N(Cc3ccccc3Cl)C2=O)o1,18µM*,45µM*,?,45µM*,25µM*,13µM*,7.5*,35%
CC(C)(CS(=O)(=O)[O-])NC(=O)CC[N+](C)(C)CCO,3.5µM*,2.8µM*,8.9µM*,3.2µM*,?,3%,1.2*,-1%
CCOc1ccccc1C(=O)N1CCN(CCc2ccccn2)CC1,·,-16%,21%,-30%,5%[59 µM],·,·,·
O=C(Nc1nc(-c2ccco2)c(-c2ccco2)s1)c1cnccn1,3.5µM*,?,0%,-34%,10µM*,·,2.7*,79%
O=C(CSc1nc(=O)n2cc(Cl)ccc2n1)Nc1cccc2ccccc12,25µM*,?,7%,-25%,-30%[12.7 µM],·,?,9%
O=c1cc(OCc2ccccc2)cc[nH]1,28µM*,2.8µM*,8.9µM*,11µM*,?,·,6*,-20%
Cc1nc(C)c(C(=O)Nc2ncc([N+](=O)[O-])s2)o1,40µM*,?,-22%,?,10µM*,-79%,5.3*,6%
CCc1ccc(N2CC(C(=O)Nc3ccc(S(=O)(=O)NCC4CCCO4)cc3)CC2=O)cc1 (stereo not drawn),·,-11%,48%,4%,-9%,3%,·,·
COc1ccc(C2=CC3=C(Br)C(=O)C(C)(OC(=O)CCc4ccccc4)C(=O)C3=CO2)cc1 (stereo not drawn),·,·,·,·,·,-15%,·,·
CCc1nccn1S(=O)(=O)c1ccc(Br)cc1Br,6%,-1%,26%,3%,-48%,8%,·,·
Cc1ccc(S(=O)(=O)N[C@H]2COC(=O)[C@@H](Cc3ccccc3)NC(=O)[C@@H](C)COC(=O)C/C=C\[C@@H]2C)cc1,·,·,·,·,·,19%,·,·
O=C(COC(=O)C1CCN(S(=O)(=O)c2cccs2)CC1)c1cc2ccccc2o1,32µM*,-9%,47%,-5%,8.9µM*,8%,?,-1%
Cc1ccc(-c2csc(NC(=O)c3ccc(C)o3)n2)cc1,-1%,-29%,2%,-27%,?,-11%,·,·
CC(=O)NCCSc1ccc(S(=O)(=O)N2CCCC2)cn1,4%,-4%,20%,-11%,?,·,·,·
Cc1cccc(NC(=O)/C(=C\c2ccc([N+](=O)[O-])o2)NC(=O)c2ccc(Cl)cc2)c1,28µM*,50µM*,?,35µM*,?,12%,13*,1%
CCOC(=O)C1=C(COC(=O)/C=C/c2ccco2)NC(=O)NC1C (stereo not drawn),7.9µM*,50µM*,?,28µM*,28%[0.501 µM],·,8.4*,-1%
Cc1ccccc1Nc1nnc(SCC(=O)NC(=O)NCc2ccco2)s1,28µM*,-37%,-5%,?,35µM*,-18%,9.5*,8%
O=C1/C(=C/c2ccc(Cl)cc2)SC(=S)N1CCC(=O)N1CCCCC1CCO (stereo not drawn),·,?,-15%,?,-26%,-8%,·,·
Cc1ccc(/C=C/C(=O)N2CCc3ccccc32)o1,32µM*,45µM*,45µM*,40µM*,22µM*,28µM*,6*,-1%
CC(C)OC(=O)CSc1nc2ccccc2s1,·,63%,38%,-15%[11.4 µM],-46%[12.7 µM],3%,·,·
CCOc1ccccc1-n1nnnc1SCC(=O)NC(=O)NCc1ccco1,25µM*,50µM*,-1%,?,79µM*,-17%,21*,0%
CCOC(=O)c1cc(-c2ccc(N3CCOCC3)cc2)nn1-c1ccccc1C(=O)O,14µM*,13µM*,?,3.2µM*,·,0%,6.7*,5%
SMILES,L3MBTL1 inh-1,BAZ2B block,HP1b chromo inh,JMJD2A Tudor inh,G9a block,Sfp inh,L3MBTL1 inh-2,L3MBTL1 ctr
COc1ccc(CCN2CC(C#N)=C3c4cc(OC)c(OC)cc4CCN3C2)cc1OC,-7%,?,6%,?,?,-9%,·,·
Cc1cc(/C=C(/C#N)c2nc3ccccc3[nH]2)c(C)n1-c1cc(C(=O)O)cc(C(=O)O)c1,3.5µM*,40µM*,?,25µM*,13µM*,0%,1.5*,-15%
Cc1ccc2c(c1)c1c(n2CC(O)Cn2c(C)nc3ccccc32)CCCC1 (stereo not drawn),·,9%,7%,?,-24%,10%,·,·
Cc1nc2c(-c3ccccc3)c(C)nn2c(SCC(N)=O)c1Cc1ccccc1,8%,1%,46%,3%,6%[59 µM],6%,·,·
CC(CNc1ccccc1O)C(=O)O (stereo not drawn),28µM*,50µM*,50µM*,3.2µM*,16µM*,50µM*,11*,0%
CCN(CC)Cc1c(O)c(Cl)cc2c(C)cc(=O)oc12,22µM*,56µM*,?,-33%,?,20%,15*,3%
CC(NC(=O)C1CCN(S(=O)(=O)c2cc([N+](=O)[O-])ccc2Cl)CC1)c1ccccc1 (stereo not drawn),6%,-21%,14%,-5%,-6%[59 µM],18%,·,·
C=CCOc1ccc(/C=N/NC(=O)C(C)Sc2ccccn2)cc1OC (stereo not drawn),-3%,-1%,47%,-19%,-9%[59 µM],14%,·,·
CCn1c(=S)sc2c(=O)n(CC(=O)Nc3ccc(OC)c(Cl)c3)c(C)nc21,·,-12%[57.1 µM],40%,-5%,3%,17%,·,·
COc1ccc(C(=O)NC(c2ccc(Cl)cc2)c2cc(Cl)c3cccnc3c2O)cc1 (stereo not drawn),·,5%,33%,5%,20%[59 µM],·,·,·
COc1ccc(C(=O)Nc2ccc(NC(C)=O)cc2)cc1S(=O)(=O)N1CCCCC1C (stereo not drawn),-2%,-2%,25%,-6%,8%[12.7 µM],·,·,·
Cc1ccc(OCC(=O)c2c(N)n(C)c(=O)n(C)c2=O)c([N+](=O)[O-])n1,7.9µM*,25µM*,20µM*,?,60%[12.7 µM],·,0.84*,?
Cc1cccc(NCc2ccc(O)c3ncccc23)c1C,25µM*,56µM*,-4%,?,0.4µM*,27%,9.5*,6%
